# Assays:
# Assay in all cases: DAPPL (digital affinity profiling via proximity ligation, sequencing); 10 mM Tris-HCl pH 7.5, 50 mM NaCl, 1 mM DTT, 4% glycerol, room temperature, 30 min; GST-TFs on glutathione beads, 16-mer random dsDNA library, 0.1% formaldehyde crosslink after washing; high values mean tight binding
# Conditions in all cases: protein: recombinant; tags: N-terminal GST; dsDNA, one strand shown
# ETV5 = ETV5 (Homo sapiens, UniProt P41161 1-510)
# Summary of the method: (§1)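 Binding signal is given per hexamer as its read frequency for a factor divided by its frequency in the tag-only sample. GST-fused human transcription factors were expressed in yeast, captured on glutathione beads, barcoded with DNA and pooled with that sample, then incubated with 200 nmole of a 16-mer random double-stranded DNA library in Tris/NaCl/DTT/glycerol buffer for 30 min at room temperature. The pools were then washed, crosslinked, proximity-ligated, amplified by PCR and sequenced on an Illumina NextSeq500.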
# SPIC = biological target: T1, SPIC (Homo sapiens, UniProt Q8N5J4 1-248)
# T1 sequence: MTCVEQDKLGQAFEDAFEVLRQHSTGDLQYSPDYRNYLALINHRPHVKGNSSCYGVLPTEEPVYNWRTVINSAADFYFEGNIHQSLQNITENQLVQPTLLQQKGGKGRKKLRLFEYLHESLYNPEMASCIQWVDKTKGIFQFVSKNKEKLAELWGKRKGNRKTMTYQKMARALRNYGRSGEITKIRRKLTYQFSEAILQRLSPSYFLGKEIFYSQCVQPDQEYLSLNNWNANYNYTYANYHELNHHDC
# Summary of the method: as §1
# ELF4 = ELF4 (Homo sapiens, UniProt Q99607 1-663)
# Chain of ELF4 (Q99607 whole entry): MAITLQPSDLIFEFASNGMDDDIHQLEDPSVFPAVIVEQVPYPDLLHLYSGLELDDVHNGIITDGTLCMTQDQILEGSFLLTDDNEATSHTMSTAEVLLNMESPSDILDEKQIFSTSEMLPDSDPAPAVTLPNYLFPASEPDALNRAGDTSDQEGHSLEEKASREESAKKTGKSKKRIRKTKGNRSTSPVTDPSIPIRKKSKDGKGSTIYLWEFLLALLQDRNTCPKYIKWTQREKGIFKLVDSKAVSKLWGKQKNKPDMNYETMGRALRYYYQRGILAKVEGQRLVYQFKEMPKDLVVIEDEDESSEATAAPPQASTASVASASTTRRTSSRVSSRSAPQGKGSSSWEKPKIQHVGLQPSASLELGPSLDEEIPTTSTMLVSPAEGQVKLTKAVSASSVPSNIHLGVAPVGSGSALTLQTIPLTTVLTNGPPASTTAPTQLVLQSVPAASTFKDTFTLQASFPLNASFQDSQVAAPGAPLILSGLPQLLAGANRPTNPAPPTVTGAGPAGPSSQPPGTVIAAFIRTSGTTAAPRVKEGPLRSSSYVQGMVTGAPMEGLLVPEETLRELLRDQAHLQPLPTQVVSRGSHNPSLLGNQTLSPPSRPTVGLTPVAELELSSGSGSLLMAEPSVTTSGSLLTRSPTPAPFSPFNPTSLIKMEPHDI
# Summary of the method: as §1
# ETV1 = ETV1 (Homo sapiens, UniProt P50549 1-477)
# Chain of ETV1 (P50549 whole entry): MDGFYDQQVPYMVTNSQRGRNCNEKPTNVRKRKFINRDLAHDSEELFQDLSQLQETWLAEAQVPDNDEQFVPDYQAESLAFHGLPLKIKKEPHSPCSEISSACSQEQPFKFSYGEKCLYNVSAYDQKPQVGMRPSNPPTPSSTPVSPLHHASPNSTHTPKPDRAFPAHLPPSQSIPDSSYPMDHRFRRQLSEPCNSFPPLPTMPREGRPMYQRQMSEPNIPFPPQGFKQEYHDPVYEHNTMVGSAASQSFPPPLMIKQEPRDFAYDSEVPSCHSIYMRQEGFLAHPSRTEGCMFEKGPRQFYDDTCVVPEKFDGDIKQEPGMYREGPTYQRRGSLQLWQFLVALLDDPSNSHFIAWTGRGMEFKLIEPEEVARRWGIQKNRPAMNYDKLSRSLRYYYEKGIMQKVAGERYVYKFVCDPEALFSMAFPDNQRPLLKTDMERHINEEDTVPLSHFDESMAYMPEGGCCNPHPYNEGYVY
# Summary of the method: as §1
# ERF = biological target: T2, ERF (Homo sapiens, UniProt P50548 1-548)
# T2 sequence: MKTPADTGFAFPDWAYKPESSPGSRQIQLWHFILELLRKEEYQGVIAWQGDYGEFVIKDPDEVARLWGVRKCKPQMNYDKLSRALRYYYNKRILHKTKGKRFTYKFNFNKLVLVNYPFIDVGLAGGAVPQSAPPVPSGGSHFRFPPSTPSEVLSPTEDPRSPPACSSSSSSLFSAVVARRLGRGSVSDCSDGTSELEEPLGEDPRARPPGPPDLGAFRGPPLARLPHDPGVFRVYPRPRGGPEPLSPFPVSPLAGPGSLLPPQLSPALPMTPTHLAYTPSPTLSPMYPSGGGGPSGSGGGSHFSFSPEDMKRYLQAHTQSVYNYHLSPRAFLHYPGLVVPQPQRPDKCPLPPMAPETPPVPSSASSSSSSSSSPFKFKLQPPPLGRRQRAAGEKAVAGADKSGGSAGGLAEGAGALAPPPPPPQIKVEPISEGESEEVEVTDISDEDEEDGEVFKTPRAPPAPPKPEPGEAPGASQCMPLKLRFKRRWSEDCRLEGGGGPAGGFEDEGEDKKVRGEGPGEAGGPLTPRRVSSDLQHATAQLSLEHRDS
# Summary of the method: as §1
# ETV3L = biological target: T3, ETV3L (Homo sapiens, UniProt Q6ZN32 1-361)
# T3 sequence: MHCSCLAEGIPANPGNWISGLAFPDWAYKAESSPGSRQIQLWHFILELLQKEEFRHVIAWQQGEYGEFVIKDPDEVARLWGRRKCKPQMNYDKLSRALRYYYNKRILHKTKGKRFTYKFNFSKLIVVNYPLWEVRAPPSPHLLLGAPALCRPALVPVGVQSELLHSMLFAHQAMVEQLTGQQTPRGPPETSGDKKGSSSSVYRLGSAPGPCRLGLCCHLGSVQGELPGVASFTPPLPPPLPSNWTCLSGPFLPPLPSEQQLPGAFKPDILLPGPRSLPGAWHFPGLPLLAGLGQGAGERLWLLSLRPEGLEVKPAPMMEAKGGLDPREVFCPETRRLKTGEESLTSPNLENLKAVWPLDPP
# Summary of the method: as §1
# ETS2 = biological target: T4, ETS2 (Homo sapiens, UniProt P15036 1-469)
# T4 sequence: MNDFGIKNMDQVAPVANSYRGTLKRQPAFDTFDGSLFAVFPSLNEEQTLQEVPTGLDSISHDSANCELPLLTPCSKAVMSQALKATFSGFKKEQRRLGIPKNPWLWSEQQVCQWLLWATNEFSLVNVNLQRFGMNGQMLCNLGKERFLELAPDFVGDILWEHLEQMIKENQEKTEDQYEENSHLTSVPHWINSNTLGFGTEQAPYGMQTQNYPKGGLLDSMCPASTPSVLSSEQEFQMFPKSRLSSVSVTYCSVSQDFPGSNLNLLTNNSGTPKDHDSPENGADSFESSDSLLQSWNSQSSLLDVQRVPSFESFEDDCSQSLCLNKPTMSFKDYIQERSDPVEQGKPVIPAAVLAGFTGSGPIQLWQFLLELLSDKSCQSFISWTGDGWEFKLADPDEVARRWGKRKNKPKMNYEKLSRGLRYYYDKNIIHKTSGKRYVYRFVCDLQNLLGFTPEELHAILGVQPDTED
# Summary of the method: as §1
# ELF5 = biological target: T5, ELF5 (Homo sapiens, UniProt Q9UKW6-2 1-255)
# T5 sequence: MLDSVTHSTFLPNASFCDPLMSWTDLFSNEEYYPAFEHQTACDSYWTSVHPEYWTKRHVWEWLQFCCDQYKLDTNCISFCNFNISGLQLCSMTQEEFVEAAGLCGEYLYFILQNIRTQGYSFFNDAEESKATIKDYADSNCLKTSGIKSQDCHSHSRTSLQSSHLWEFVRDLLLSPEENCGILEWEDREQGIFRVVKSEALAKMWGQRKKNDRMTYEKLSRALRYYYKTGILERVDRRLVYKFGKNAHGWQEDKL
# Summary of the method: as §1
# ETV3 = biological target: T6, ETV3 (Homo sapiens, UniProt P41162-2 1-143)
# T6 sequence: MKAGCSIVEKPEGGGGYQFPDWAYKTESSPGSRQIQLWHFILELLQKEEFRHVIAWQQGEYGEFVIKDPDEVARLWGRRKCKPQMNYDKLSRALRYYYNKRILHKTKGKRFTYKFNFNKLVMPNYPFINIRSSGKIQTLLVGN
# Summary of the method: as §1
# ETV6 = ETV6 (Homo sapiens, UniProt P41212 1-452)
# Chain of ETV6 (P41212 whole entry): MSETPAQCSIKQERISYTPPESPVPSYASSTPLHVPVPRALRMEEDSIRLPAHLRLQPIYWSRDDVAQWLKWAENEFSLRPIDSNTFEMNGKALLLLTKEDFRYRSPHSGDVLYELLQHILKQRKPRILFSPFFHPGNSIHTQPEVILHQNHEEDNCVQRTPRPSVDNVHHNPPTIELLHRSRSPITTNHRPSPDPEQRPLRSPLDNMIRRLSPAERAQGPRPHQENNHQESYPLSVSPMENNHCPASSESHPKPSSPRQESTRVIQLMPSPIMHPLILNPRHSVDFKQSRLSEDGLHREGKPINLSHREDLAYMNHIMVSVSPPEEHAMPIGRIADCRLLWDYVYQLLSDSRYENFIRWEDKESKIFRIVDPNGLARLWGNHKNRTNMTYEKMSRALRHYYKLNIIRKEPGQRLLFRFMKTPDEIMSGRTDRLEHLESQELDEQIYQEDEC
# Summary of the method: as §1
# Chain of ETV5 (P41161 whole entry, the tested form may be a part): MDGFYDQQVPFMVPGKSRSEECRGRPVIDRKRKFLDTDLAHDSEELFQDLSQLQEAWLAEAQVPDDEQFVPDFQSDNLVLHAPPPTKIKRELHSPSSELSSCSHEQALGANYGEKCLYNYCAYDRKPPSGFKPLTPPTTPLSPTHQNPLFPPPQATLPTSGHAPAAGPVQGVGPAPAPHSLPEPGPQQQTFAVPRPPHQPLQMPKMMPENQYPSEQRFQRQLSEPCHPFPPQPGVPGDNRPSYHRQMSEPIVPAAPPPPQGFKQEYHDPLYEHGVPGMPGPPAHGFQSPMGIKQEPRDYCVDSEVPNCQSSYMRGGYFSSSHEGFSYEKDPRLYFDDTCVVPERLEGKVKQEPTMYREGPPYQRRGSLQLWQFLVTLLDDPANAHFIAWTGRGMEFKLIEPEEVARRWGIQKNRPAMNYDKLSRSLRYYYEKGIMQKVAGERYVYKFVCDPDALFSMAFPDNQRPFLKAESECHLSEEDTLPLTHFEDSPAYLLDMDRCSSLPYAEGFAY
sequence,measurement,setting,value
ATGGTG,binding signal,ETV5,"1.18 fold enrichment (6-mer frequency, TF over GST control)"
same,binding signal,SPIC,"1.2 fold enrichment (6-mer frequency, TF over GST control)"
same,binding signal,ELF4,"1.14 fold enrichment (6-mer frequency, TF over GST control)"
same,binding signal,ETV1,"1.11 fold enrichment (6-mer frequency, TF over GST control)"
same,binding signal,ERF,"1.13 fold enrichment (6-mer frequency, TF over GST control)"
same,binding signal,ETV3L,"1.04 fold enrichment (6-mer frequency, TF over GST control)"
same,binding signal,ETS2,"1.14 fold enrichment (6-mer frequency, TF over GST control)"
same,binding signal,ELF5,"1.02 fold enrichment (6-mer frequency, TF over GST control)"
same,binding signal,ETV3,"1.04 fold enrichment (6-mer frequency, TF over GST control)"
same,binding signal,ETV6,"1.11 fold enrichment (6-mer frequency, TF over GST control)"
